In PubChem BioAssay AID1159580 (chemical genetic matrix, 2015):
The campaign covered roughly 5,500 compounds. About 2,000 (36%) were called active. Roughly 18% stayed inconclusive and do not appear here. Cut-off read from the data, not from the text of the source: active = normalized growth mostly below about 0.91 (no sharp cut-off); inconclusive = no clear call, values can overlap the other calls; inactive = mostly above about 0.92. The list shows a part of the results.

Experiment: chemical genetic growth profiling, strain panel (AID 1159580);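 note: tested at 20 µM; growth read once vehicle control cultures reached saturation at 30 °C; 1 = growth at the plate median or of vehicle wells; lower values mean less growth of the strain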
Conditions: S. cerevisiae deletion strains, growth OD
[1] = locus YAR019C, strain CDC15, active compounds read low
[2] = locus YBL105C, strain PKC1, active compounds read low
[3] = locus YBR135W, strain CKS1, active compounds read low
[4] = locus YBR136W, strain MEC1, active compounds read low
[5] = locus YBR160W, strain CDC28, active compounds read low
[6] = locus YDL017W, strain CDC7, active compounds read low
[7] = locus YDL028C, strain MPS1, active compounds read low
[8] = locus YDL101C, strain DUN1, active compounds read low
[9] = locus YDL108W, strain KIN28, active compounds read low
[10] = locus YDL132W, strain cdc53, active compounds read low
[11] = locus YDL214C, strain PRR2, active compounds read low
[12] = locus YDR052C, strain DBF4, active compounds read low
[13] = locus YDR054C, strain cdc34, active compounds read low
[14] = locus YDR226W, strain ADK1, active compounds read low
[15] = locus YDR477W, strain SNF1, active compounds read low
[16] = locus YER123W, strain YCK3, active compounds read low
[17] = locus YER133W, strain GLC7, active compounds read low
[18] = locus YFL009W, strain cdc4, active compounds read low
[19] = locus YFL029C, strain CAK1, active compounds read low
[20] = locus YFR003C, strain YPI1, active compounds read low
[21] = locus YFR019W, strain FAB1, active compounds read low
[22] = locus YFR028C, strain CDC14, active compounds read low
[23] = locus YGR040W, strain KSS1, active compounds read low
[24] = locus YGR052W, strain FMP48, active compounds read low
[25] = locus YGR092W, strain DBF2, active compounds read low
[26] = locus YHR030C, strain SLT2, active compounds read low
[27] = locus YHR079C, strain IRE1, active compounds read low
[28] = locus YHR082C, strain KSP1, active compounds read low
[29] = locus YHR205W, strain SCH9, active compounds read low
[30] = locus YIL147C, strain SLN1, active compounds read low
[31] = locus YJL095W, strain BCK1, active compounds read low
[32] = locus YJL128C, strain PBS2, active compounds read low
[33] = locus YJL157C, strain FAR1, active compounds read low
[34] = locus YJR016C, strain ILV3, active compounds read low
[35] = locus YJR066W, strain TOR1 (second series), active compounds read low
[36] = locus YJR066W, strain TOR1, active compounds read low
[37] = locus YKL048C, strain ELM1, active compounds read low
[38] = locus YKL067W, strain YNK1, active compounds read low
[39] = locus YKL101W, strain HSL1, active compounds read low
[40] = locus YKL193C, strain SDS22, active compounds read low
[41] = locus YKL203C, strain TOR2, active compounds read low
[42] = locus YLR113W, strain HOG1, active compounds read low
[43] = locus YLR133W, strain CKI1, active compounds read low
[44] = locus YLR403W, strain SFP1, active compounds read low
[45] = locus YML070W, strain DAK1, active compounds read low
[46] = locus YMR001C, strain CDC5, active compounds read low
[47] = locus YMR205C, strain PFK2 (second series), active compounds read low
[48] = locus YMR277W, strain FCP1, active compounds read low
[49] = locus YNL006W, strain LST8, active compounds read low
[50] = locus YNL020C, strain ARK1, active compounds read low
[51] = locus YNL161W, strain CBK1, active compounds read low
[52] = locus YNL183C, strain NPR1, active compounds read low
[53] = locus YNL207W, strain RIO2, active compounds read low
[54] = locus YNL222W, strain SSU72, active compounds read low
[55] = locus YNL307C, strain MCK1 (second series), active compounds read low
[56] = locus YOL078W, strain AVO1, active compounds read low
[57] = locus YOL136C, strain PFK27, active compounds read low
[58] = locus YOR061W, strain CKA2, active compounds read low
[59] = locus YOR119C, strain RIO1, active compounds read low
[60] = locus YOR231W, strain MKK1, active compounds read low
[61] = locus YOR329C, strain SCD5, active compounds read low
[62] = locus YPL031C, strain PHO85, active compounds read low
[63] = locus YPL153C, strain RAD53, active compounds read low
[64] = locus YPL204W, strain HRR25, active compounds read low
[65] = locus YPL209C, strain IPL1, active compounds read low
[66] = locus YPL256C, strain CLN2, active compounds read low
[67] = locus YPR025C, strain CCL1, active compounds read low
[68] = locus YPR106W, strain ISR1, active compounds read low
[69] = locus YPR111W, strain DBF20, active compounds read low
[70] = strain NNK1, active compounds read low
[71] = strain TSCII, active compounds read low

Measured: normalized growth

Nc1ccc(N2CCN(c3ccc(C(F)(F)F)cn3)CC2)nc1
inactive: [1] 0.974 | [2] 0.984 | [3] 0.969 | [4] 0.983 | [5] 0.964 | [6] 0.98 | [7] 0.949 | [8] 0.987 | [9] 0.966 | [10] 0.992 | [11] 0.927 | [12] 0.988 | [13] 0.994 | [14] 0.975 | [15] 0.862 | [16] 0.879 | [17] 0.916 | [18] 0.968 | [19] 0.971 | [20] 0.981 | [21] 0.862 | [22] 0.982 | [23] 0.865 | [24] 0.968 | [25] 0.722 | [27] 0.948 | [28] 0.966 | [29] 0.986 | [30] 0.973 | [31] 0.809 | [32] 1.02 | [33] 0.921 | [34] 0.976 | [35] 0.775 | [36] 0.879 | [37] 1.03 | [38] 0.91 | [39] 0.98 | [40] 0.983 | [41] 0.976 | [42] 0.991 | [43] 0.96 | [44] 0.9 | [45] 0.917 | [46] 0.977 | [47] 0.952 | [48] 0.952 | [49] 0.967 | [50] 0.95 | [51] 0.991 | [52] 1.01 | [53] 0.959 | [54] 0.956 | [55] 0.916 | [56] 0.982 | [57] 0.928 | [58] 0.943 | [59] 0.923 | [60] 0.904 | [61] 0.986 | [62] 0.876 | [63] 0.835 | [64] 0.828 | [65] 0.991 | [66] 0.983 | [67] 0.981 | [68] 1.01 | [69] 1.02 | [70] 0.984 | [71] 0.97
active: [26] 0.724

Cc1oc(-c2ccc(Cl)cc2)cc1C(=O)N1CCN(c2ccc(C(F)(F)F)cn2)CC1
active: [26] 0.682
inactive: [1] 0.977 | [2] 0.972 | [3] 0.97 | [4] 0.963 | [5] 0.969 | [6] 0.978 | [7] 0.974 | [8] 0.983 | [9] 0.974 | [10] 0.982 | [11] 0.908 | [12] 0.982 | [13] 0.969 | [14] 0.972 | [15] 0.925 | [16] 0.926 | [17] 0.938 | [18] 0.967 | [19] 0.986 | [20] 0.974 | [21] 0.992 | [22] 0.976 | [23] 0.929 | [24] 0.959 | [25] 0.874 | [27] 0.964 | [28] 0.966 | [29] 0.883 | [30] 0.979 | [31] 0.905 | [32] 0.918 | [33] 0.944 | [34] 0.979 | [35] 0.975 | [36] 0.9 | [37] 0.976 | [38] 0.907 | [39] 0.94 | [40] 0.97 | [41] 1 | [42] 0.893 | [43] 0.929 | [44] 0.94 | [45] 0.951 | [46] 0.989 | [47] 0.937 | [48] 0.975 | [49] 0.981 | [50] 0.933 | [51] 0.975 | [52] 0.95 | [53] 0.973 | [54] 0.981 | [55] 0.944 | [56] 0.981 | [57] 0.961 | [58] 0.873 | [59] 0.929 | [60] 0.96 | [61] 0.982 | [62] 0.936 | [63] 0.948 | [64] 0.936 | [65] 0.983 | [66] 0.909 | [67] 0.975 | [68] 0.972 | [69] 0.955 | [70] 0.97 | [71] 0.98
